Assay outcomes: PubChem, Sanford-Burnham Center for Chemical Genomics
This is one part of a sample in which hits are shown more often than they occur.
Artemis inh – inhibitors of human Artemis endonuclease activity; Q96SD1; recombinant Artemis, quenched FAM hairpin cleavage fluorescence; inhibition, % at 10 µM; 0.78% of 30,000 active;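 active = at 10 µM dose, at least 30% inhibition, measured as corrected fluorescence normalized to stimulator and neutral control wells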
Target sequence (Q96SD1 whole entry, looked up): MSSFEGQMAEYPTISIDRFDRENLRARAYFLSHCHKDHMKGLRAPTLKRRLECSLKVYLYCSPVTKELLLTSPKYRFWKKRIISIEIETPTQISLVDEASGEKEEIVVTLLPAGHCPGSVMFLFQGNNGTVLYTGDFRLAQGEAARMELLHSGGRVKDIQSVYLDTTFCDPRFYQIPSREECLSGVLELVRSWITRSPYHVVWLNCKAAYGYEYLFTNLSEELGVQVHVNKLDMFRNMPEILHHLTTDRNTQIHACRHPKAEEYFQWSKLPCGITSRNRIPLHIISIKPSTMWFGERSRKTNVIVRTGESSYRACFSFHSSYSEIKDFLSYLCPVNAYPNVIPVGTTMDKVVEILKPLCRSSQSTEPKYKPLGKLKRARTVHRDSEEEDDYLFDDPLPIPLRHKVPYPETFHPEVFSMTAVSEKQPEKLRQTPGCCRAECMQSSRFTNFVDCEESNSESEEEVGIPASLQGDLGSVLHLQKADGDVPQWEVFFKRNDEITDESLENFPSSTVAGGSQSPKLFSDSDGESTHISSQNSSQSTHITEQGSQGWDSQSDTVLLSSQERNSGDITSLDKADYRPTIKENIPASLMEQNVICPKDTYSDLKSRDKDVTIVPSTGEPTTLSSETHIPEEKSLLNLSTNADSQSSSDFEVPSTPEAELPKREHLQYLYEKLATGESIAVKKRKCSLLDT
Numbers without * were called inactive.

SMILES | Artemis inh
CCC(=O)Nc1ccc2oc(-c3ccccc3Br)nc2c1 | -2.9
Clc1ccc(-n2cccc2/C=N/n2cnnc2)cc1 | -1.9
COc1ccc(CCNCc2csc3nc4ccccc4n23)cc1OC | 6.1
CCOC(=O)C(C(=O)OCC)C1CCS(=O)(=O)C1 (centres undefined) | 3.1
CC(C)c1ccc(Nc2nc(NCc3ccco3)nc(N3CCOCC3)n2)cc1 | 21.4
O=c1cc(-c2ccccc2)nc2nc(-c3ccco3)[nH]n12 | 35.5*
COc1ccc(C2NC(=O)NC3=C2CCc2ccccc23)cc1 (centres undefined) | 43.8*
CCC1CCCCN1S(=O)(=O)c1ccc(C(=O)Nc2nnc(-c3ccccc3Cl)o2)cc1 (centres undefined) | 36.0*
CC(C)(C)c1cc(CNC2CS(=O)(=O)C[C@@H]2O)cc(C(C)(C)C)c1O (some centres undefined) | 1.4
Cc1cc(C(=O)OCC(=O)N2CCN(c3ccccc3)CC2)c2ccccc2n1 | 5.4
O=C1NC(=O)/C(=C\c2ccccc2Oc2ccc(F)c(F)c2)S1 | 33.7*
C(=N\N1CCN(C2c3ccccc3-c3ccccc32)CC1)/c1ccccn1 | 32.3*
CCCc1nc2ccccc2c(=O)n1/N=C/c1ccc(O)cc1O | 4.6
COc1ccccc1-n1nnnc1SCc1cc2c(cc1Br)OCO2 | -5.8
O=C(c1cccc(OC(F)F)c1)N1CCN(c2ncccn2)CC1 | -4.4
COC(=O)COc1ccc(C2NC(=O)NC(c3ccccc3)=C2C(C)=O)cc1OC (centres undefined) | 3.7
Cc1nc2ccccc2n1C(=O)c1cc(-c2ccc(Br)cc2)nc2ccccc12 | 4.5
O=c1cc(-c2ccccc2)nc2nc(CCc3ccccc3)[nH]n12 | 0.0
O=C(CCSc1nc(-c2ccco2)cc(C(F)(F)F)n1)Nc1ccc2c(c1)OCO2 | 4.7
CCN(CC)c1nc(OC)nc(-n2nnc(C(C)=O)c2C)n1 | -7.4
CCCCN(CC)S(=O)(=O)c1ccc(C(=O)Nc2nnc(-c3ccccc3Cl)o2)cc1 | 10.5
Cc1c(Cl)c([N+](=O)[O-])nn1CC(=O)NC(C)C1CC2CCC1C2 (centres undefined) | -1.2
COc1ccc(OC)c(NC(=O)c2ccccc2NS(=O)(=O)c2cccc3cccnc23)c1 | -1.2
CSC1=N/C(=C\c2ccc(C)o2)C(=O)S1 | 7.5
COc1ccc2[nH]c3c(NCCN(C(C)C)C(C)C)ncnc3c2c1 | -9.2
SMILES | Artemis inh
COC(=O)C1=C(C(=O)c2ccc(C)cc2)C(c2ccc(OC)c(OC)c2)n2nnnc2N1 (centres undefined) | -7.7
O=c1c2ccccc2nc(-c2ccco2)n1/N=C/c1ccccc1O | -2.5
Cc1cc(C)n(-c2nc(NC(C)(C)C)nc(NC(C)(C)C)n2)n1 | -4.3
Cc1cccc(C)c1NC(=O)/C(=C/c1ccco1)c1ccccc1 | 0.1
CC(C)C(=O)Nc1sc2c(c1-c1nc3ccccc3[nH]1)CCCC2 | 4.2
CCOC(=O)C(C(=O)Nc1nccs1)C1CCCCC1 (centres undefined) | -2.3
O=C(COc1ccccc1)NNc1c2ccccc2nc2ccccc12 | 11.9
N#Cc1c(C(F)(F)F)cc(C2CC2)nc1N1CCCC1 | 2.5
COc1cccc(OC)c1-c1nn2c(-c3cc(-c4ccccc4)n[nH]3)nnc2s1 | 80.2*
CCCOc1cccc(NC(=O)c2cc(C)oc2C)c1 | -5.5
COC(=O)c1cc(Br)c(=O)n(-c2ccc(F)cc2)c1 | 0.0
O=c1c(Cl)nc2cc(Cl)ccc2n1CCNc1ncc(C(F)(F)F)cc1Cl | 2.6
CC(C)C(C(=O)O)N1C(=O)/C(=C/C=C/c2ccco2)SC1=S (centres undefined) | 39.0*
O=C(NCCO)c1ccc2nc(-c3ccco3)c(-c3ccco3)nc2c1 | 37.8*
Cc1cc(C2C(=O)C(C(=O)c3ccc(Cl)cc3)C(=O)CC2(C)C)on1 (centres undefined) | 1.8
Cc1cc(C)n(-c2nc(Nc3ccccc3C(F)(F)F)nc(-n3nc(C)cc3C)n2)n1 | 57.0*
Cc1ccc(S(=O)(=O)/N=C(\c2ccc(Cl)cc2)N2CCOCC2)cc1 | 7.2
c1ccc(-c2nnc3sc(-c4csc5c4CCCC5)nn23)cc1 | 32.2*
O=[N+]([O-])c1ccc(/C=N/Nc2nc(-c3ccccc3)c3cc(Br)ccc3n2)o1 | 57.5*
COC(=O)c1ccc(NC(=O)c2cn(-c3ccccc3)nc2-c2ccncc2)cc1 | 7.2
O=C(NC1CCCCCCC1)NC1CCCCC1 | -3.5
Cc1[nH]n(-c2cccc(Cl)c2)c(=O)c1C=NC12CN3CN(CN(C3)C1)C2 | 8.9
O=S(=O)(C=C(c1ccccc1)c1ccccc1)c1ccccc1 | 10.9
COc1ccc(NC(=O)CSc2nc3ccccc3c(=O)n2CCCN2CCCCC2)c(OC)c1 | -3.0
CCN(CC)S(=O)(=O)c1cccc(C(=O)NC(C(=O)Nc2nnc(C)s2)C(C)C)c1 (centres undefined) | 7.6
SMILES | Artemis inh
O=C(Nc1ccc2oc(-c3cccc4ccccc34)nc2c1)c1ncn[nH]1 | 32.0*
Cc1c(N2C(=O)CS/C2=N\N=C\c2ccc(Br)cc2)c(=O)n(-c2ccccc2)n1C | 16.8
COc1ccc(S(=O)(=O)NCCSCc2ccco2)cc1Cl | 2.8
Cc1ccc(-c2cc(C(F)F)n3ncc(C(=O)Nc4c(C)nn(Cc5c(Cl)cccc5Cl)c4C)c3n2)cc1 | 32.5*
O=C(Nc1nc2nc(-c3ccccc3)cc(=O)n2[nH]1)c1ccccc1 | -0.9
CCCOC(=O)/C(=C\c1ccc([N+](=O)[O-])o1)NC(=O)c1ccccc1 | 4.7
O=C(Nc1c(Cl)cc(Cl)cc1C(=O)NCc1cccnc1)c1ccc(Cl)cc1Cl | 0.0
Cc1ccc(/C=N\NC(=O)C2COc3cc4ccccc4cc3O2)o1 (centres undefined) | 4.3
COc1ccc(-c2nnc(SCC(=O)NCc3cccs3)n2CC(C)C)cc1 | -1.7
O=C(Nc1nnc(C2CC2)s1)c1ccncc1 | 1.4
COc1ccc(C2SCC(=O)N2CCCN(C)C)cc1 (centres undefined) | -8.5
O=c1c2ccccc2nc(N/N=C/c2ccc(O)cc2)n1O | 28.7
Cc1ccc(NC(NC(=O)c2cccs2)C(Cl)(Cl)Cl)cc1 (centres undefined) | 7.3
OC1CCN(c2c3c(nc4cc(-c5ccc(Cl)cc5)nn24)CCC3)CC1 | 3.9
O=C(O)CC(C(=O)O)c1cn(Cc2ccccc2)c2ccccc12 (centres undefined) | 2.0
COc1ccc2oc(C(F)(F)C(F)(F)F)cc(=O)c2c1 | -4.0
